Screening results (PubChem)
Many of the other results were omitted from the sample, so hits are more common in it than they were.
BL2 CD40 inh: inhibitors of CD40-induced NF-kB signaling, primary screen, BL2 cells, luciferase reporter, single point. CD40L-induced, 4 h. inhibition, % at 10 µM. hit rate 0.94% among 83,000;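 active = mean inhibition of at least 50% with a set share of replicates also reaching that level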;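 note: 0% = neutral control wells and 100% = IKK inhibitor VII at 50 µM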
The depositor's hits bear a star; + = active, no number; ! = not confirmed by another sample; [ ] = another dose, or the depositor's remark.

SMILES	BL2 CD40 inh
Nc1nc2ccccc2n1/N=C/c1ccc2c(c1)OCO2	-83
O=C(COC(=O)Cc1ccsc1)Nc1ccc(Cl)cc1F	3
O=C(c1cccnc1)N1CCCCN2[C@H](C1)[C@H](c1ccc(C#Cc3ccccn3)cc1)[C@@H]2CO	-6[25 µM]
N#C[C@H]1[C@@H](c2ccccc2)[C@H](CO)N1C(=O)c1cc(Cl)cc(Cl)c1	2[25 µM]
C[C@H](CO)N1C[C@H](C)[C@@H](CN(C)C(=O)C2CCCCC2)OCCCC[C@H](C)Oc2ccc(NC(=O)Nc3ccc(C(F)(F)F)cc3)cc2C1=O	3
COc1ccccc1-c1ccc([C@@H]2[C@@H](C#N)N(C(=O)C3CC3)[C@H]2CO)cc1	-4
C[C@@H]1CN([C@H](C)CO)C(=O)c2c(c3ccccc3n2C)-c2ccccc2CO[C@H]1CN(C)Cc1cccc(O)c1	9
CCN(CC)c1ccc(C(NC(=O)C(C)C)c2ccc3cccnc3c2O)cc1 (centres undefined)	75*
O=C(NC(=O)c1ccccc1)Nc1ccccn1	108*
CO[C@H]1CN(C)C(=O)c2cc(NC(=O)Cc3ccccc3)ccc2OC[C@H](C)N(C(=O)c2ccccc2F)C[C@H]1C	-3[25 µM]
Cc1nc(C)c(NC(=O)N2CCc3ccccc32)cc1NC(=O)N1CCc2ccccc21	10
COc1ccc2c3c([nH]c2c1)[C@H](CO)N(S(=O)(=O)c1cn(C)cn1)CC31CCN(CC2CCCC2)CC1	3
O=C(C1CCC1)N1CCc2cc(S(=O)(=O)N3CCCCC3)ccc21	+
c1ccc(N=Nc2ccc(C3=NCCO3)cc2)cc1	14
N#C[C@H]1N[C@H](CO)[C@H]1c1ccc(C#CC2CCCC2)cc1	62*
C[C@H](CO)N1C[C@H](C)[C@H](CN(C)C)Oc2cc(C#CC3CCCCC3)ccc2S1(=O)=O	6
O=C(NC1CCCC1)c1cc2nc(-c3ccccc3)cc(-c3ccccc3)n2n1	9
Cc1ccc(S(=O)(=O)NCC(=O)OCc2cc(=O)oc3cc(C)ccc23)cc1	-6
C[C@H]1CN([C@@H](C)CO)C(=O)c2cccc(NC(=O)Nc3ccc4c(c3)OCO4)c2O[C@H]1CN(C)S(=O)(=O)c1cn(C)cn1	-3
CC(=O)Nc1ccc(C(=O)COC(=O)C2CC3CCCC(C2)C3=O)cc1 (centres undefined)	-5
CN(C)C(=O)C[C@@H]1CC[C@H]2[C@@H](COc3ccc(NC(=O)C4CCCC4)cc3C(=O)N2C)O1	4
CN1c2ccc(-c3cccc(F)c3)cc2[C@@H]2[C@@H](CCN2C(=O)c2ccc3c(c2)OCO3)[C@@H]1CO	28[25 µM]
Cc1cccnc1Nc1ncnc(N)c1[N+](=O)[O-]	3
S=C(N/N=C1\CCc2ccccc21)NC1CCCCC1	62*
Cc1cccc(NC(=O)COc2ccc3c(c2)CCC3)n1	-47
SMILES	BL2 CD40 inh
CC(C)c1cn(CC[C@H]2CC[C@@H](NC(=O)C3CCCCC3)[C@@H](CO)O2)nn1	0
COc1cc(CNCCc2c[nH]c3ccccc23)cc(Cl)c1OCC(N)=O	47*
COCC(=O)N1[C@H](CO)[C@H](c2ccccc2)[C@@H]1C#N	-9[25 µM]
NC(c1csc(NC(=O)Nc2cccc(Cl)c2)n1)c1ccccc1Cl (centres undefined)	59*
COc1ccccc1-c1ccc2n(c1=O)C[C@H]1[C@H](CO)[C@@H](C(=O)N[C@H](C)c3ccccc3)[C@@H]2N1C	-14[25 µM]
CN(C)C(=O)c1cccc(-c2ccc([C@H]3[C@@H](C#N)N(C(=O)C4CCCC4)[C@H]3CO)cc2)c1	14
NNC(=O)c1cccc(COc2cccc(Br)c2)c1	-57
Cc1ccc(C)c(NC(=O)CN(C)C(=O)CSCc2c(C)noc2C)c1	29*
O=C(Nc1cc(=O)[nH]c2nc(-c3ccc(Cl)cc3)nn12)c1ccccc1	12
O=S1(=O)N=C(SCCO)c2ccccc21	-11
CC(C)[C@H](C)NC(=O)N(C)C[C@H]1OCc2ccccc2-c2c(n(C)c3ccccc23)C(=O)N([C@H](C)CO)C[C@@H]1C	6
CS(=O)(=O)N1C2CN(CC3CC3)CC1C2c1ccc(Br)cc1 (centres undefined)	-9
O=C(c1ccccc1)c1ccc(OCC(O)CNCc2ccc(F)cc2)cc1 (centres undefined)	10
Cc1nc2cc(CO)ccc2n1C	2
CC[C@@H]1C/C=C\C[C@H](c2ccccc2)NC(=O)CCC(=O)N1	3[25 µM]
CCCNC(=O)N1[C@H](CO)[C@@H](c2ccccc2)C12CN(C(=O)C1CCCCC1)C2	-2[25 µM]
COc1ccccc1CN1C[C@@H]2N[C@H](C1)C2c1ccc(/C=C/c2ccccc2)cc1 (some centres undefined)	33
COc1ccc(C#Cc2ccc([C@@H]3[C@H](CO)N4CCCCN(C(=O)c5ccncc5)C[C@@H]34)cc2)cc1	-19[25 µM]
Cc1occc1-c1nc(-c2ccccn2)no1	-48
Oc1ccc2ccccc2c1CNc1ccccc1	-4
CC1CCN(S(=O)(=O)c2ccc3c(c2)oc(=O)n3C)CC1	8
CCCn1c(C)cc(C(=O)CN2C(=O)c3ccccc3S2(=O)=O)c1C	53*
CN(C)CC(=O)Nc1ccc2c(c1)[C@H]1C[C@@H](CC(=O)NCc3cccc(F)c3)O[C@@H](CO)[C@H]1O2	1[25 µM]
Cc1ccc(S(=O)(=O)N[C@H]2CC[C@@H](CCn3cc(C4CCCC4)nn3)O[C@H]2CO)cc1	2
NNC(=O)CCN1CCCCC1	6
SMILES	BL2 CD40 inh
CCCc1cn(CC[C@@H]2CC[C@@H](NC(=O)C3CCCC3)[C@@H](CO)O2)nn1	3
CN1CCc2c(C#N)c(N3CCCCC3)nc(NCc3ccccc3)c2C1	35*
O=c1cc(-c2ccccc2)oc2cc(OCc3ccccc3)cc(O)c12	12
Nc1c(C(=O)N2CCOCC2)sc2nc3c(cc12)CCCC3	69*
C[C@@H]1CN(C)C(=O)Cc2cc(N)ccc2O[C@H]1CN(C)C	6
O=C(NC1CCC1)[C@@H]1[C@@H](CO)[C@@H]2Cn3c(ccc(-c4ccncc4)c3=O)[C@H]1N2Cc1cocn1	-8[25 µM]
COc1ccc2c3c(n(C)c2c1)[C@@H](CO)N(C(=O)C1CCOCC1)CC31CN(C(=O)Nc2cccc(F)c2)C1	-6[25 µM]
CSc1ncc(Cl)c(C(=O)Nc2cccc3ccccc23)n1	2
COc1ccc(S(=O)(=O)N(C)C[C@H]2OCc3cn(nn3)CCCC(=O)N([C@H](C)CO)C[C@H]2C)cc1	6[25 µM]
Cc1ccccc1S(=O)(=O)N1[C@H](C#N)[C@H](c2ccc(C#CC3CCCC3)cc2)[C@H]1CO	40*
